Mtb FBA inh: Mtb FBA enzyme inhibitors, primary screen, biochemical, fluorescence, strain H37Rv. Fructose-bisphosphate aldolase (Mycobacterium tuberculosis (strain ATCC 25618 / H37Rv)), …. purified M. tuberculosis FBA, fluorescence read-out. inhibition, % at 1 µM. 360,000 compounds, 2.3% hits. AID 588726, 2011; in the data active = inhibition above about 27%;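 also: 0% = vehicle and 100% = reference inhibitor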
Target sequence (P9WQA3 whole entry, looked up): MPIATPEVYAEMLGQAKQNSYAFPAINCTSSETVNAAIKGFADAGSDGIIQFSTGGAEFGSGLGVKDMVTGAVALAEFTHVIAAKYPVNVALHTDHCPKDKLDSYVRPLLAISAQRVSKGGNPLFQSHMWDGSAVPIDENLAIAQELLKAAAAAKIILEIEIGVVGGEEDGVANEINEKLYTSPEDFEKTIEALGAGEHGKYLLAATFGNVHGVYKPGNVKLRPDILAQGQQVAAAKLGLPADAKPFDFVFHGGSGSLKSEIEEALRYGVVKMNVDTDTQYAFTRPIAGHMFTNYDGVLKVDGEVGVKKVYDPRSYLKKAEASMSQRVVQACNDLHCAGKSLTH
Mtb hypoxia inh: PubChem AID 1159583; M. tuberculosis hypoxia-regulated fluorescent reporter, fluorescence; fluorescence inhibition, % (no concentration beside the values); 300,000 compounds, 0.1% hits; in the data active = fluorescence inhibition mostly above about 23%, no sharp cut-off; inactive = mostly below about 17%
BioA inh: M. tuberculosis BioA enzyme inhibitors, primary screen, biochemical, plate reader, single point, HTS | AID 602481, 2012 | 360,000 compounds, 0.096% hits | inhibition, % at 9.99 µM | 7,8-diaminopelargonic acid synthase BioA (Mycobacterium tuberculosis) | purified M. tuberculosis BioA enzyme; in the data active = inhibition above about 40%
FadD28 FP inh: inhibitors of FadD28 bisubstrate probe binding, primary screen, biochemical, fluorescence polarization, single point. Mycobacterium tuberculosis FadD28 fatty-acid-AMP ligase. AID 588549, 2011. inhibition, % at 12.5 µM. 360,000 compounds, 0.22% hits; in the data active = inhibition above about 8.5%, passing the limit was not always enough
GDH-TPI counter: GDH-TPI coupling enzyme inhibitors, primary screen, artefact control for M. tuberculosis FBA inhibitor project, biochemical, absorbance, full deck | GDH-TPI coupled enzyme counterscreen, NADH absorbance | 360,000 compounds, 1.2% hits | inhibition, % at 4.8 µM; in the data active = inhibition above about 30%;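 also: 0% = DMSO wells and 100% = wells lacking the enzyme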
The depositor's hits bear a star; x = no result shown; + = active, no number. Compounds with a hit are over-represented: about 2.9% of the library has one in this group of screens.

SMILES | Mtb FBA inh | Mtb hypoxia inh | BioA inh | FadD28 FP inh | GDH-TPI counter
c1cc(-c2ccc(CN3CCOCC3)cc2)n2ccnc2c1 | + | x | 0.1 | -2.2 | 8.0
Cc1cc(OCC(=O)Nc2ccccn2)c2c(C)c(C)c(=O)oc2c1 | 10.8 | -7.3 | -1.6 | -1.8 | -6.3
COc1ccc(OC)c(N=CC2=C(O)CC(C)(C)CC2=O)c1 | 2.9 | 6.2 | x | -1.6 | 38.5*
CCOc1ccc2nc(NC(=O)c3ccc(C)o3)sc2c1 | 5.7 | 12.6 | -2.8 | -3.0 | 49.0*
C[C@H](CO)N1C[C@H](C)[C@H](CN(C)C(=O)NC2CCCCC2)Oc2c(NC(=O)Nc3ccccc3)cccc2C1=O | x | x | -3.5 | x | x
Cc1nn(C(=O)c2cc3sccc3[nH]2)c(C)c1C | -1.2 | 8.4 | -0.4 | -2.0 | 35.4*
CCc1cccc2c(C(=O)COC(=O)c3ccccc3)c[nH]c12 | -3.6 | 3.0 | -0.6 | 18.0* | 2.6
O=c1oc2ccccc2c2c1SC(C(F)(F)F)C2 (stereo not drawn) | + | 15.0 | -2.8 | -5.3 | 12.0
C=CCSc1nnc(-c2cc3c(s2)-c2ccccc2CC3)o1 | + | x | -1.0 | -2.4 | 9.5
O=C(NC1CCCCC1)N[C@H]1CC[C@H](CCNS(=O)(=O)c2ccc(Cl)cc2)O[C@@H]1CO | x | x | 0.8 | x | x
O=C(NCC1CCCO1)c1ccc2c(c1)N(Cc1ccc(F)cc1Cl)C(=O)CS2 (stereo not drawn) | -3.2 | 2.4 | 0.0 | -3.0 | -1.3
CN(C)C(=O)C[C@@H]1C[C@@H]2c3cc(NC(=O)C4CCC4)ccc3O[C@@H]2[C@H](CO)O1 | x | x | -0.3 | x | x
Cc1ccc(-c2cn3cccnc3n2)cc1NC(=O)c1c(-c2ccccc2Cl)noc1C | + | -12.7 | 2.1 | -8.0 | 16.2
COC1=C/C(=C/c2c(N)n3c(nc2=O)sc2cc(S(C)(=O)=O)ccc23)C=CC1=O | -4.6 | x | -12.9 | 1.7 | 51.9*
O=C(NN1C(=O)/C(=C/c2ccc(O)c([N+](=O)[O-])c2)SC1=S)c1ccccc1Cl | -21.4 | 20.2 | x | 20.7* | 5.0
CN1/C(=C/C(=O)C2CCC2)Sc2ccccc21 | 1.9 | 20.7 | x | -0.3 | 67.5*
O=C(Nc1ccno1)Nc1ccc(Cl)cc1Cl | -1.8 | 58.2* | x | -1.7 | -3.4
COc1cc2c(cc1OC)-c1cc(OCc3ccccc3Cl)nc(=O)n1CC2 | 99.4* | 7.1 | -0.3 | 0.1 | 28.7
Cc1ccccc1Oc1nc2c(C)cccn2c(=O)c1/C=C(\C#N)C(=O)NC1CCS(=O)(=O)C1 (stereo not drawn) | 34.3* | 14.2 | 0.8 | -2.4 | 10.0
COc1cccc(/C=C2\Oc3cc(OCC(=O)N4CCC[C@H]4C(=O)O)ccc3C2=O)c1 | 1.1 | x | 0.5 | -4.2 | 36.3*
CCOC(=O)C1CCN(C(=O)c2sccc2Cl)CC1 | + | 17.8 | 6.9 | -2.4 | 2.9
N#C/C(=C/Nc1ccccc1)c1ccsc1 | -2.4 | 3.2 | 1.4 | 0.3 | 33.7*
Cc1ccc(C=NNC(=O)Cn2cncn2)cc1 | x | 2.5 | x | x | x
CN(C)C(=O)C[C@H]1C=C[C@@H](NC(=O)NC2CCCCC2)[C@H](CO)O1 | x | x | 1.9 | x | x
COc1ccc(S(=O)(=O)Nc2ccc3c(c2)C(=O)N([C@H](C)CO)C[C@@H](C)[C@H](CN(C)S(=O)(=O)c2c(C)noc2C)OCCCC[C@H](C)O3)cc1 | x | x | -0.9 | x | x
SMILES | Mtb FBA inh | Mtb hypoxia inh | BioA inh | FadD28 FP inh | GDH-TPI counter
COc1ccc(C(=O)/C=C/Nc2cc(C)on2)cc1 | 0.3 | 11.5 | 2.2 | -2.6 | 41.0*
CCC(=O)Nc1cc(-c2nn(C)c(=O)c3ccccc23)ccc1N1CCOCC1 | -3.2 | 2.0 | x | -1.5 | 4.3
COc1ccc(/C=C2\SC(=O)N(CC(=O)NC3CCS(=O)(=O)C3)C2=O)cc1 (stereo not drawn) | 5.3 | 5.3 | -0.9 | -1.5 | 38.9*
Oc1cc(NCc2cccnc2)ccc1-c1nc2ccccc2o1 | 10.8 | 0.4 | -0.5 | 1.0 | 63.5*
N#Cc1nc(-c2ccccc2F)oc1NC1CCCCC1 | 175.2* | x | -1.4 | -1.7 | 0.0
COCCNC(=O)c1cc2c(=O)n3cccc(C)c3nc2n(Cc2ccncc2)c1=N | + | -12.3 | 10.6 | -1.3 | 12.2
O=C(NN=Cc1cc(Br)cs1)c1ccccc1[N+](=O)[O-] | x | 13.1 | x | x | x
O=C1/C(=C/C=C/c2ccco2)SC(=S)N1c1ccc(O)cc1 | 0.8 | 6.2 | x | 17.7* | 2.3
O=[N+]([O-])c1cc2c(cc1C=Nn1cnnc1)OCO2 | x | -0.3 | x | x | x
